Experimental data published in PubChem BioAssay AID1159580 (chemical genetic matrix, 2015).
Screen size: about 5,500 compounds; about 2,000 (36%) were called active. Another 18% or so got no clear call; they are omitted. No stated cut-off is given here; in the data, active means normalized growth mostly below about 0.91 (no sharp cut-off); inconclusive means no clear call, values can overlap the other calls; inactive means mostly above about 0.92. This is one part of the list.

Experiment: chemical genetic growth profiling, strain panel (AID 1159580);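 further: tested at 20 µM; growth read once vehicle control cultures reached saturation at 30 °C; 1 = growth at the plate median or of vehicle wells; lower values mean less growth of the strain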
Settings: growth OD

Measured: normalized growth

CC1(C)O[C@@H]2CC3C4C[C@H](F)C5=CC(=O)CC[C@]5(C)C4[C@@H](O)C[C@]3(C)[C@]2(C(=O)CO)O1 (some centres not stated)
inactive: S. cerevisiae deletion strains, locus YJR075W, strain HOC1, hits give low values 1.01 | S. cerevisiae deletion strains, locus YKL009W, strain mrt4, hits give low values 0.999 | S. cerevisiae deletion strains, locus YKL068W, hits give low values 1.02 | S. cerevisiae deletion strains, locus YKL085W, strain MDH1 (second series), hits give low values 1 | S. cerevisiae deletion strains, locus YKL085W, strain MDH1, hits give low values 1 | S. cerevisiae deletion strains, locus YKL160W, strain elf1, hits give low values 0.988 | S. cerevisiae deletion strains, locus YKL190W, strain CNB1, hits give low values 1.02 | S. cerevisiae deletion strains, locus YKR001C, strain vps1, hits give low values 1.01 | S. cerevisiae deletion strains, locus YKR026C, strain gcn3, hits give low values 1 | S. cerevisiae deletion strains, locus YKR091W, strain srl3, hits give low values 0.997 | S. cerevisiae deletion strains, locus YLL001W, strain dnm1, hits give low values 0.977 | S. cerevisiae deletion strains, locus YLL026W, hits give low values 1.01 | S. cerevisiae deletion strains, locus YLL041C, strain sdh2, hits give low values 1.01 | S. cerevisiae deletion strains, locus YLR027C, strain aat2, hits give low values 1.02 | S. cerevisiae deletion strains, locus YLR039C, strain RIC1, hits give low values 1.03 | S. cerevisiae deletion strains, locus YLR058C, strain SHM2, hits give low values 1.02 | S. cerevisiae deletion strains, locus YLR102C, strain apc9, hits give low values 1.01 | S. cerevisiae deletion strains, locus YLR113W, strain HOG1, hits give low values 1.02 | S. cerevisiae deletion strains, locus YLR221C, strain rsa3, hits give low values 0.999 | S. cerevisiae deletion strains, locus YLR258W, strain gsy2, hits give low values 1.02 | S. cerevisiae deletion strains, locus YLR262C, strain YPT6 (second series), hits give low values 0.988 | S. cerevisiae deletion strains, locus YLR262C, strain YPT6, hits give low values 1.04 | S. cerevisiae deletion strains, locus YLR268W, strain sec22, hits give low values 1.01 | S. cerevisiae deletion strains, locus YLR320W, strain mms22, hits give low values 0.985 | S. cerevisiae deletion strains, locus YLR330W, strain CHS5, hits give low values 1.01 | S. cerevisiae deletion strains, locus YLR342W, strain FKS1 (second series), hits give low values 0.997 | S. cerevisiae deletion strains, locus YLR342W, strain FKS1, hits give low values 1.01 | S. cerevisiae deletion strains, locus YLR357W, strain rsc2, hits give low values 0.968 | S. cerevisiae deletion strains, locus YLR370C, strain arc18, hits give low values 1 | S. cerevisiae deletion strains, locus YLR371W, strain rom2, hits give low values 1 | S. cerevisiae deletion strains, locus YLR384C, strain iki3, hits give low values 0.986 | S. cerevisiae deletion strains, locus YLR418C, strain cdc73, hits give low values 1.01 | S. cerevisiae deletion strains, locus YML016C, strain PPZ1, hits give low values 1.01 | S. cerevisiae deletion strains, locus YML032C, strain rad52, hits give low values 0.996 | S. cerevisiae deletion strains, locus YML120C, strain ndi1, hits give low values 1.01 | S. cerevisiae deletion strains, locus YML124C, strain tub3, hits give low values 1.01 | S. cerevisiae deletion strains, locus YMR058W, strain fet3, hits give low values 1.02 | S. cerevisiae deletion strains, locus YMR078C, strain ctf18, hits give low values 1.01 | S. cerevisiae deletion strains, locus YMR125W, strain sto1, hits give low values 1.02 | S. cerevisiae deletion strains, locus YMR129W, hits give low values 1.02 | S. cerevisiae deletion strains, locus YMR205C, strain PFK2, hits give low values 1.01 | S. cerevisiae deletion strains, locus YMR223W, strain ubp8, hits give low values 0.993 | S. cerevisiae deletion strains, locus YMR231W, strain pep5, hits give low values 1 | S. cerevisiae deletion strains, locus YMR263W, strain SAP30, hits give low values 1.02 | S. cerevisiae deletion strains, locus YMR307W, strain GAS1, hits give low values 1.01 | S. cerevisiae deletion strains, locus YNL067W, strain RPL9B, hits give low values 1.01 | S. cerevisiae deletion strains, locus YNL071W, strain lat1, hits give low values 1.01 | S. cerevisiae deletion strains, locus YNL128W, strain TEP1, hits give low values 1.02 | S. cerevisiae deletion strains, locus YNL153C, strain GIM3, hits give low values 1.01 | S. cerevisiae deletion strains, locus YNL183C, strain NPR1, hits give low values 0.931 | S. cerevisiae deletion strains, locus YNL209W, strain ssb2, hits give low values 0.999 | S. cerevisiae deletion strains, locus YNL233W, strain BNI4, hits give low values 1.01 | S. cerevisiae deletion strains, locus YNL248C, strain rpa49, hits give low values 0.987 | S. cerevisiae deletion strains, locus YNL250W, strain rad50, hits give low values 1 | S. cerevisiae deletion strains, locus YNL271C, strain bni1, hits give low values 1.01 | S. cerevisiae deletion strains, locus YNL298W, strain CLA4, hits give low values 1 | S. cerevisiae deletion strains, locus YNL307C, strain MCK1, hits give low values 1.01 | S. cerevisiae deletion strains, locus YNL322C, strain KRE1 (second series), hits give low values 0.993 | S. cerevisiae deletion strains, locus YNL322C, strain KRE1, hits give low values 1.02 | S. cerevisiae deletion strains, locus YNR049C, strain mso1, hits give low values 1 | S. cerevisiae deletion strains, locus YNR052C, strain pop2, hits give low values 0.999 | S. cerevisiae deletion strains, locus YOL006C, strain TOP1, hits give low values 1.04 | S. cerevisiae deletion strains, locus YOL012C, strain htz1 0.952 | S. cerevisiae deletion strains, locus YOL147C, strain pex11, hits give low values 1.01 | S. cerevisiae deletion strains, locus YOR001W, strain rrp6, hits give low values 1 | S. cerevisiae deletion strains, locus YOR061W, strain CKA2, hits give low values 1.01 | S. cerevisiae deletion strains, locus YOR069W, strain VPS5, hits give low values 1.01 | S. cerevisiae deletion strains, locus YOR070C, strain gyp1, hits give low values 1.01 | S. cerevisiae deletion strains, locus YOR080W, strain dia2, hits give low values 1.02 | S. cerevisiae deletion strains, locus YOR083W, strain WHI5, hits give low values 0.946 | S. cerevisiae deletion strains, locus YOR106W, strain vam3, hits give low values 1.01 | S. cerevisiae deletion strains, locus YOR136W, strain idh2, hits give low values 0.994 | S. cerevisiae deletion strains, locus YOR144C, strain elg1, hits give low values 1 | S. cerevisiae deletion strains, locus YOR184W, strain ser1, hits give low values 1 | S. cerevisiae deletion strains, locus YOR231W, strain MKK1, hits give low values 1.03 | S. cerevisiae deletion strains, locus YOR265W, strain rbl2, hits give low values 1.01 | S. cerevisiae deletion strains, locus YOR270C, strain vph1, hits give low values 1.03 | S. cerevisiae deletion strains, locus YOR290C, strain snf2, hits give low values 1.01 | S. cerevisiae deletion strains, locus YOR316C, strain cot1, hits give low values 1.01 | S. cerevisiae deletion strains, locus YPL051W, strain arl3, hits give low values 1.01 | S. cerevisiae deletion strains, locus YPL055C, strain LGE1, hits give low values 1.04 | S. cerevisiae deletion strains, locus YPL078C, strain atp4, hits give low values 1.01 | S. cerevisiae deletion strains, locus YPL106C, strain sse1, hits give low values 0.973 | S. cerevisiae deletion strains, locus YPL240C, strain hsp82, hits give low values 1 | S. cerevisiae deletion strains, locus YPL241C, strain CIN2, hits give low values 0.962 | S. cerevisiae deletion strains, locus YPL256C, strain CLN2, hits give low values 1.03 | S. cerevisiae deletion strains, locus YPR119W, strain clb2, hits give low values 1 | S. cerevisiae deletion strains, locus YPR141C, strain kar3, hits give low values 1.01 | S. cerevisiae deletion strains, locus YPR163C, strain tif3, hits give low values 1 | S. cerevisiae deletion strains, locus YPR167C, strain met16, hits give low values 1 | S. cerevisiae deletion strains, strain wtn01, hits give low values 1.01 | S. cerevisiae strains, strain wild type, hits give low values 1.02
